# Measured values published in PubChem BioAssay.
# Values joined by “and” are separate entries in the source; they are usually repeats but may differ in a detail not shown here. Equal entries are not always repeated. Active and inactive are the calls of the source.
# Key:
# [1] = test system: Plasmodium falciparum Sir2 (PF13_0152, Sir2A); assay: Plasmodium falciparum Sir2A binding compounds – biochemical, small-molecule microarray, 635 nm fluorescence, primary screen (AID 1098); details: fluorescence 635 nm, higher = more signal;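 note: score merges spot fluorescence intensity with its signal-to-noise ratio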
# [2] = probe aDKK1 binding to arrayed compounds – biochemical, biotinylated probe, 635/667 nm fluorescence, primary screen (AID 1099); details: small-molecule microarray, higher = more signal;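 note: score merges 667nm spot fluorescence with signal to noise across triplicate slides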
# [3] = probe aCHRDL2 binding to arrayed compounds – biochemical, biotinylated probe, 635/667 nm fluorescence, primary screen (AID 1100); details: small-molecule microarray, higher = more signal
# [4] = change in splice reporter luminescence, either direction, cell-based, HEK293, spliceosome inhibition project, primary screen (AID 1101); details: HEK293 splicing luciferase reporter, 24 h, higher = more signal, called active from +8 up or from −8 down;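 note: HEK293 cells carrying a splicing-competent luciferase reporter gene; test concentration not given here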
# [5] = biological target: Fibroblast growth factor 10 (Homo sapiens) (UniProt O15520); assay: compounds binding fibroblast growth factor 10 – biochemical, small-molecule microarray, 635 nm fluorescence, primary screen (AID 1102); details: FGF10 binding, fluorescence 635 nm, higher = more signal
# Sequence of Fibroblast growth factor 10 (Homo sapiens) (O15520 whole entry, looked up): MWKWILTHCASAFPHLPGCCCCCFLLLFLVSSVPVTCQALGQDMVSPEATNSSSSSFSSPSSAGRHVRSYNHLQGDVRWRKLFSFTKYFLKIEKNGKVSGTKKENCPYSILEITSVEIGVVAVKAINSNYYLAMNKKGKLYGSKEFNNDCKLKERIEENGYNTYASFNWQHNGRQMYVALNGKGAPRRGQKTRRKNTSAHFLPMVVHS
# [6] = test system: glycogen synthase kinase-3 (GSK3A per assay name; protocol says GSK3B); assay: compounds binding glycogen synthase kinase-3 – biochemical, small-molecule microarray, 635 nm fluorescence, GSK3A, primary screen (AID 1103); details: fluorescence 635 nm, higher = more signal; note: the record names both GSK3A and GSK3B
# [7] = biological target: Epidermal growth factor receptor (Homo sapiens) (UniProt P00533); assay: compounds binding epidermal growth factor receptor – biochemical, small-molecule microarray, 635 nm fluorescence, primary screen (AID 1104); details: EGFR binding, higher = more signal;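 note: score merges 667 nm emission intensity with spot signal to noise over triplicate slides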
# Sequence of Epidermal growth factor receptor (Homo sapiens) (P00533 whole entry, looked up): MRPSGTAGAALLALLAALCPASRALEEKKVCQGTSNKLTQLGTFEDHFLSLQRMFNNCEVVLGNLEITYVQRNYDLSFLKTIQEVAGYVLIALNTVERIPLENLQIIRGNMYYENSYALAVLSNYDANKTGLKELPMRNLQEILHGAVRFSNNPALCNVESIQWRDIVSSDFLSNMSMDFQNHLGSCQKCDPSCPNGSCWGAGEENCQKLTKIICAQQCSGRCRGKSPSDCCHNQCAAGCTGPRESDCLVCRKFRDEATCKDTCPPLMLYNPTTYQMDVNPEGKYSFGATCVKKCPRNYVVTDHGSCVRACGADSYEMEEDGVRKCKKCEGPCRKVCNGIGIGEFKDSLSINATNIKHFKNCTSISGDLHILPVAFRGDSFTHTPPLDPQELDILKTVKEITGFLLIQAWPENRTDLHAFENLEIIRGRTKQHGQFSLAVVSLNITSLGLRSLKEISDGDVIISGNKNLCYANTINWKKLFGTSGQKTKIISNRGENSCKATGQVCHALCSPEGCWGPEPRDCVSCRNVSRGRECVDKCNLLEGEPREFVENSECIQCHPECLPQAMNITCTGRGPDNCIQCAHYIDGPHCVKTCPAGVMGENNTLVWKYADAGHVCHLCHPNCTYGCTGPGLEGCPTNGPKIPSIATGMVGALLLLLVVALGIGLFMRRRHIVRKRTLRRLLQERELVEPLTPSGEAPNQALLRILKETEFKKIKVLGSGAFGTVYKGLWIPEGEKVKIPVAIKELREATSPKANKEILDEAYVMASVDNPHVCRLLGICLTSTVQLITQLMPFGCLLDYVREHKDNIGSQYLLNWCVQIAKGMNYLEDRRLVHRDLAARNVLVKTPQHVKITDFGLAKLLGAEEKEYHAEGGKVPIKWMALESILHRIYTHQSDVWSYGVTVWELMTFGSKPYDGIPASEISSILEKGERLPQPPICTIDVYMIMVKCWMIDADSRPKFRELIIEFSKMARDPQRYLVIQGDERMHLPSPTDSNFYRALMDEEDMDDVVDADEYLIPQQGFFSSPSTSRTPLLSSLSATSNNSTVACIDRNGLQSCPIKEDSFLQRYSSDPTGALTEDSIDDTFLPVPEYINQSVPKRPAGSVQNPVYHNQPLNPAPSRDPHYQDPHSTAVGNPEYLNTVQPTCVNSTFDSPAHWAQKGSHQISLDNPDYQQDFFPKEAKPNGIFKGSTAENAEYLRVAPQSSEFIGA
# [8] = biological target: Follistatin-related protein 3 (Homo sapiens) (UniProt O95633); assay: compounds binding follistatin-related protein 3 – biochemical, small-molecule microarray, 635 nm fluorescence, primary screen (AID 1105); details: FSTL3 binding, higher = more signal;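 note: score merges emission near 667 nm and signal to noise per printed spot across three slides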
# Sequence of Follistatin-related protein 3 (Homo sapiens) (O95633 whole entry, looked up): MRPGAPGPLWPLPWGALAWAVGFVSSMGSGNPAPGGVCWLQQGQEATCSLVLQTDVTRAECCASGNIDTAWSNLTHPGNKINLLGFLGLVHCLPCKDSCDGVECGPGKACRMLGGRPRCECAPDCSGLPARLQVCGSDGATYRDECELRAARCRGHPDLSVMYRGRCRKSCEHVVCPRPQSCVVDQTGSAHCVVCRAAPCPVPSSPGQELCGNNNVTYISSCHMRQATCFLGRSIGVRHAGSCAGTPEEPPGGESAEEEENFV
# [9] = biological target: Dickkopf-related protein 1 (Homo sapiens) (UniProt O94907); assay: small molecules binding DKK1 protein – biochemical, small-molecule microarray, 635 nm fluorescence scan, primary screen (AID 1106); details: higher = more signal;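 note: score merges emission near 667 nm with signal to noise over three replicate slides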
# Sequence of Dickkopf-related protein 1 (Homo sapiens) (O94907 whole entry, looked up): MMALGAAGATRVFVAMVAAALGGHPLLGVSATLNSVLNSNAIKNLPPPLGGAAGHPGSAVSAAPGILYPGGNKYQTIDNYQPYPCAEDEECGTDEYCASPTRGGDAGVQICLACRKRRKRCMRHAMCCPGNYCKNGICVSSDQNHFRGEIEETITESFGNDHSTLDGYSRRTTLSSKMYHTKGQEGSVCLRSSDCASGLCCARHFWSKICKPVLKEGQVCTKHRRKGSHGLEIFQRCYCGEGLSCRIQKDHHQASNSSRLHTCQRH
# [10] = test system: Inhibin beta A chain (activin A); assay: small molecules binding activin A – biochemical, small-molecule microarray, 635 nm fluorescence scan, primary screen (AID 1107); details: INHBA, higher = more signal;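 note: mouse activin A protein probed at 4.33 µg/mL on printed slides; score merges bound-protein fluorescence near 667 nm with spot signal-to-noise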
# [11] = test system: Human papillomavirus type 1a protein E7 (residues 44-93); assay: small molecules binding HPV E7 44-93 – biochemical, small-molecule microarray, residues 44-93, 635 nm fluorescence, primary screen (AID 1108); details: fluorescence 635 nm, higher = more signal;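 note: E7 fragment applied at 1 µg/mL in TBST for 1 h at 4 C; score combines spot fluorescence with its signal to noise ratio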
# [12] = hepatitis C replication reporter changes, two-sided – Huh7 cells, luciferase reporter, HCV replication inhibitor project, primary screen (AID 1109); details: Huh7 HCV replicon luciferase reporter, 48 h; higher = more signal;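 note: huh7 hepatoma cells harbouring a luciferase neomycin HCV replicon reporter; luciferase luminescence as measure of HCV replicon replication; test concentration not given here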
# [13] = biological target: Left-right determination factor 2 (Homo sapiens) (UniProt O00292); assay: small molecules binding LEFTY2 protein – biochemical, small-molecule microarray, 635 nm fluorescence scan, primary screen (AID 1110); details: higher = more signal
# Sequence of Left-right determination factor 2 (Homo sapiens) (O00292 whole entry, looked up): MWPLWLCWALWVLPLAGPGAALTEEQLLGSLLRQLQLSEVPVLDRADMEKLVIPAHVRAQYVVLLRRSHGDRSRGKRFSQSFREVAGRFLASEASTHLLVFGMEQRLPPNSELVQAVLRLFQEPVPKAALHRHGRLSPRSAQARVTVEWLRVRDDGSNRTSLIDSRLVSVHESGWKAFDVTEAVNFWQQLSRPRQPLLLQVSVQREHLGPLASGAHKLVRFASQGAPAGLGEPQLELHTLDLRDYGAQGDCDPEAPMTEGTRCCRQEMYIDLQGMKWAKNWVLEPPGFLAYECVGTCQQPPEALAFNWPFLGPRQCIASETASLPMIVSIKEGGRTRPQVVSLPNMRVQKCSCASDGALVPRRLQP
# [14] = biological target: Calmodulin-1 (Homo sapiens) (UniProt P0DP23); assay: small molecules binding calmodulin-1 with EGTA – biochemical, small-molecule microarray, Cy5-labelled CALM1, profiling panel (AID 1111); details: Cy5-CALM1 binding fluorescence, higher = more signal;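 note: labelled calmodulin applied in Tris saline Tween buffer holding calcium plus EGTA and DTT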
# [15] = biological target: Calmodulin-1 (Homo sapiens) (UniProt P0DP23); assay: small molecules binding Ca-loaded calmodulin-1 – biochemical, small-molecule microarray, Cy5-labelled CALM1, plus calcium, artefact control for SMM control-protein annotation, profiling panel (AID 1112); details: Cy5-CALM1 binding fluorescence, higher = more signal;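 note: score merges spot fluorescence with signal to noise from triplicate slides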
# [16] = probe aWnt5a binding to arrayed compounds – biochemical, biotinylated probe, 635/667 nm fluorescence, primary screen (AID 1113); details: small-molecule microarray, higher = more signal;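 note: score merges 667 nm fluorescence intensity with signal-to-noise per printed feature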
# [17] = probe aShh binding to arrayed compounds – biochemical, biotinylated probe, 635/667 nm fluorescence, primary screen (AID 1114); details: small-molecule microarray, higher = more signal;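 note: probe is biotin-labelled aShh protein from a stem cell growth factor screen; measures binding of labelled protein to compounds printed on the slide; score merges feature fluorescence at 667 nm with signal-to-noise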
# [18] = probe aNog binding to arrayed compounds – biochemical, biotinylated probe, 635/667 nm fluorescence, primary screen (AID 1115); details: small-molecule microarray, higher = more signal;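 note: probe is biotinylated aNog protein used at 0.15 µg/mL for 1 h at 4 C; z-score combines 667 nm fluorescence of each spot with its signal to noise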
# [19] = biological target: Torsin-1A-interacting protein 1 (Homo sapiens) (UniProt Q5JTV8); assay: compound microarray binding of lysate hLAP1 – cell lysate, small-molecule microarray, COS7 lysate, 635/667 nm fluorescence, primary screen (AID 1116); details: 635 nm fluorescence, higher = more signal
# Sequence of Torsin-1A-interacting protein 1 (Homo sapiens) (Q5JTV8 whole entry, looked up): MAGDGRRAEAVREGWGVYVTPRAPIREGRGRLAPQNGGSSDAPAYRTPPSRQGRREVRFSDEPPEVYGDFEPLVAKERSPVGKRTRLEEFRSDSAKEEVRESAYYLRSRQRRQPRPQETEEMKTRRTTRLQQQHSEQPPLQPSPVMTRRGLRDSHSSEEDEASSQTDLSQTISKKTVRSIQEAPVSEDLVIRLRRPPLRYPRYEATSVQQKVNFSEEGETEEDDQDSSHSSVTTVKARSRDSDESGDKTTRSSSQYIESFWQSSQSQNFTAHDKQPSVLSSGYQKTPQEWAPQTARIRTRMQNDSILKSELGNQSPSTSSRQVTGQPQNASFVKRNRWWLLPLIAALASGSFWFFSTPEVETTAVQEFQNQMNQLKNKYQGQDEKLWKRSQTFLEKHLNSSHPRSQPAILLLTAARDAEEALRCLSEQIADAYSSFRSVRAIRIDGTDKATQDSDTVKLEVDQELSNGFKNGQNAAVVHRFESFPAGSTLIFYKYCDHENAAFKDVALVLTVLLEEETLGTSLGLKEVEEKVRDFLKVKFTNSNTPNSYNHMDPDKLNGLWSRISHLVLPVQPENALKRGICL
# [20] = biological target: Alpha-bungarotoxin (Bungarus multicinctus) (UniProt P60615); assay: compounds binding labelled alpha-BTX control protein – biochemical, small-molecule microarray, Alexa647 label, 635/667 nm fluorescence, artefact control for SMM control protein annotation, profiling panel (AID 1117); details: alpha-BTX-A647 binding fluorescence, higher = more signal
# Sequence of Alpha-bungarotoxin (Bungarus multicinctus) (P60615 whole entry, looked up): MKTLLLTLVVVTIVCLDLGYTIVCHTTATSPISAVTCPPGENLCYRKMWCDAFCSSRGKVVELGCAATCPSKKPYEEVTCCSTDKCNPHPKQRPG
Structure (SMILES),composite z-score [1],composite z-score [2],composite z-score [3],z-score [4],composite z-score [5],composite z-score [6],composite z-score [7],composite z-score [8],composite z-score [9],composite z-score [10],composite z-score [11],z-score [12],composite z-score [13],composite z-score [14],composite z-score [15],composite z-score [16],composite z-score [17],composite z-score [18],composite z-score [19],composite z-score [20]
COC(=O)C1=C(C)N(Cc2ccccc2)[C@]23O[C@](C(=O)OC)(C(=O)N2[C@@H]1c1ccccc1)[C@H]1C(=O)N(C)C(=O)[C@H]13,0.626 and 0.336,0.0479 and 0.177,-0.284 and -0.474,-1.03 (inactive) and -1.27 (inactive),0.408 and 0.827,0.933 and 0.452,0.473 and 0.427,0.645 and 0.82,0.415 and 0.942,-0.338 and 0.137,0.866 and 0.534,-1.01 and 0.238,1.15 and 0.687,0.949 and -0.202,0.29 and -0.107,-0.16 and -0.0165,-0.237 and 0.165,-0.108 and -0.0008,0.384 and 0.73,0.0312 and -0.0037
COC(=O)C1=C(C)N(Cc2ccccc2)C2=C3C(=O)CCC[C@@H]3[C@@](O)(C(=O)OC)C(=O)N2[C@@H]1c1ccccc1,0.464 and -0.773,0.0021 and -0.0015,-0.334 and -0.299,0.732 (inactive) and -1.28 (inactive),0.887 and 0.389,0.379 and 0.224,0.459 and 0.433,0.843 and 0.284,0.641 and 0.516,0.177 and 0.506,-0.0225 and -0.0706,-0.571 and -2.09,0.278 and 0.372,-0.255 and -0.674,-0.361 and -0.0671,-0.144 and -0.0185,-0.182 and 0.187,-0.424 and 0.0775,0.617 and 0.179,0.187 and -0.503
COC(=O)C1=C(C)N(Cc2ccccc2)[C@]23O[C@](C(=O)OC)(C(=O)N2[C@@H]1c1ccccc1)[C@@H](c1ccccc1)[C@@H]3C(=O)c1ccccc1,-0.104 and 0.177,0.107 and 0.263,-0.0791 and -0.347,-1.55 (inactive) and -0.5 (inactive),0.0494 and 0.417,0.338 and -0.145,0.0596 and 0.511,0.208 and 0.524,0.217 and 0.967,-0.431 and 1.21,0.189 and -0.932,0.989 and 0.471,0.494 and 0.9,1.43 and -1.06,0.589 and -0.256,-0.0417 and -0.137,-0.276 and -0.16,-0.0315 and -0.226,0.296 and -0.228,0.932 and -0.0514
CO[C@@H]1COC(=O)CC=C[C@H](C)COC(=O)[C@H](C)NC(=O)CC=C[C@H]1C,0.237,-0.525,-0.774,-0.401 (inactive),0.754,0.736,0.715,0.829,0.951,0.249,-0.103,-0.394,0.663,-0.76,-0.754,-0.13,0.178,-0.118,0.542,-0.711
C=C[C@@H](C)[C@@H](O)c1ccc(O)c2ccccc12,1.02 and -0.0966,-0.419 and -0.315,0.238 and 0.216,0.591 (inactive) and -0.814 (inactive),-0.665 and -0.654,-1.52 and -0.746,-0.815 and -1.04,-0.961 and -0.644,-0.598 and 0.088,0.936 and 0.89,-0.719 and -0.288,-1.55 and -2.15,-1.21 and -0.861,-0.878 and -0.992,-0.36 and -0.903,-0.146 and -0.236,0.23 and -0.214,-0.337 and -0.411,-0.802 and 0.0066,-1.29 and 1.65
CCOC(=O)C[C@H]1[C@H](OC(=O)c2ccccc2-c2ccccc2)[C@@H](NC(=O)Cc2ccc(OC)cc2)c2cc(OCCCO)ccc2N1C(=O)c1ccc2ccccc2n1,0.108 and 0.154,-0.114 and 0.575,0.0078 and 0.468,-0.472 (inactive) and -0.891 (inactive),0.43 and 0.682,0.0554 and 0.185,0.219 and -0.108,0.0539 and 0.0407,0.404 and 0.209,0.773 and 0.105,0.005 and 0.188,-1.38 and -0.367,0.417 and 0.0866,0.174 and 1.45,0.141 and 0.318,0.0031 and 0.0512,-0.0681 and -0.0146,0.0926 and -0.111,0.032 and 0.747,0.572 and 0.924
C=C[C@@H](OC)[C@H](O)c1ccc(OC)c(O)c1,-1.12 and 0.402,-0.42 and -0.521,-0.6 and -0.0832,-0.984 (inactive) and -1.14 (inactive),0.146 and -0.514,-0.374 and -0.669,0.526 and -1.08,0.878 and -0.9,0.131 and -0.539,1.27 and -0.492,-0.306 and -0.0635,0.552 and -0.127,0.861 and -0.46,-1.19 and -1.42,-0.799 and -0.187,-0.293 and -0.208,-0.289 and -0.138,-0.321 and -0.347,0.0742 and 0.111,-0.397 and 0.989
C=CC[C@@H](O)c1ccc(O)c2ccccc12,1.35 and 1.41,-0.05 and -0.227,-0.0013 and -0.333,-0.879 (inactive) and 3.08 (inactive),0.991 and 1.34,0.797 and 1.25,1.33 and 1.15,1.2 and 1.43,0.817 and 1.14,1.38 and 0.954,0.837 and 1.21,-1.89 and -2.65,0.723 and 0.901,-1.52 and -0.403,-1.59 and -1.41,-0.101 and -0.0704,0.296 and -0.0553,-0.369 and -0.55,0.848 and 0.0091,2.05 and 1.17
CCOC(=O)C[C@H]1[C@H](OC(=O)c2ccccc2-c2ccccc2)[C@@H](NC(=O)Cc2ccc(OC)cc2)c2cc(OCCCO)ccc2N1C(=O)Cc1ccc(OC)cc1,0.463 and -0.568,0.659 and -0.038,0.675 and 0.58,-1.05 (inactive) and -0.311 (inactive),0.57 and -0.0746,0.348 and -0.607,-0.111 and -0.847,0.223 and -0.624,-0.215 and -0.331,0.29 and 0.764,0.361 and -0.687,-0.912 and -0.962,0.422 and -0.519,1.11 and -0.163,0.971 and -0.309,-0.0346 and -0.0107,0.412 and -0.0977,0.811 and 0.467,0.477 and 0.415,0.873 and 0.224
